Sampled rows, rich in hits. Any-hit rate of the full collection: about 1.1%.
HTR5A ag = HTR5A agonists in luminescence cell assay, primary screen, counter-screen for OPRM1-OPRD1 heterodimer agonist project, full-deck HTS | 5-hydroxytryptamine receptor 5A (Homo sapiens), P47898 | cell-based | activation, % at 9.3 µM | 340,000 tested, 0.61% active; in the data active = activation mostly above about 9.5%, no sharp cut-off; inactive = mostly below about 7.6%;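 also: 0% = cells with vehicle only and 100% = reference agonist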
HTR5A inv ag = HTR5A inverse agonists in luminescence cell assay, primary screen, counter-screen for OPRM1-OPRD1 heterodimer inverse agonist project, full-deck HTS; HTR5A cell line, inverse agonism; inhibition, % at 9.3 µM; 340,000 tested, 0.083% active; AID 504634, 2011; in the data active = inhibition mostly above about 23%, no sharp cut-off; inactive = mostly below about 18%;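 also: 0% = cells with DMSO and 100% = no-cell wells with DMSO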
MOR-DOR ag = agonists of OPRM1-OPRD1 heterodimerization, primary screen, cell-based, luminescence; Mu-type opioid receptor (Homo sapiens) + Delta-type opioid receptor (Homo sapiens), …; cells; activation, % at 9.3 µM; 340,000 tested, 0.3% active; in the data active = activation above about 18%;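 also: 0% = vehicle-treated cells and 100% = reference agonist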
Target sequence (P35372 whole entry, looked up): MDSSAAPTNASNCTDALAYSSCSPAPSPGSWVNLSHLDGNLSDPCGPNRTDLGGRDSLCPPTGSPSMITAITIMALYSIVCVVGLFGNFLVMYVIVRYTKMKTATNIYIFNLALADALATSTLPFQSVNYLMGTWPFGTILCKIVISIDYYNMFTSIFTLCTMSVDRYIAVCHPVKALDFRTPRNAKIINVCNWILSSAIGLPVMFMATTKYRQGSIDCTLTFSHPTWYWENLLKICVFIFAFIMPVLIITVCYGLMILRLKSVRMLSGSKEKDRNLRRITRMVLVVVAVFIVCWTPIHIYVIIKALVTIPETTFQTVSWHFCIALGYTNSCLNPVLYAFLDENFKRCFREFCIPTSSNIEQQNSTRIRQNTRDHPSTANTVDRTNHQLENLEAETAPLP
Target sequence (P41143 whole entry, looked up): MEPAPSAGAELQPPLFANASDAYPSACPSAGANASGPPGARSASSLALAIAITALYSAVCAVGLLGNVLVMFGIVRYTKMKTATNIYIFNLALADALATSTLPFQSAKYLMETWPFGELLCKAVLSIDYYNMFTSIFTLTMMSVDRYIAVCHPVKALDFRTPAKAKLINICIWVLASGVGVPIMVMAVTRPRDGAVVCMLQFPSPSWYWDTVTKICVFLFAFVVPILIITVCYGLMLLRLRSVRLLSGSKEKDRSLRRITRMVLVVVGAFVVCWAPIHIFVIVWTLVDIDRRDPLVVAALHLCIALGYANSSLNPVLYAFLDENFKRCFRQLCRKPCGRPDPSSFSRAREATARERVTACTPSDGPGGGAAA
MOR-DOR inv ag = inverse agonists of MOR-DOR heterodimerization, primary screen, cell-based, luminescence. cell-based MOR-DOR heterodimer luminescence, inverse agonism. inhibition, % at 9.3 µM. 340,000 tested, 0.21% active; in the data active = inhibition above about 22%, passing the limit was not always enough;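 also: 0% = cells with DMSO and 100% = wells without cells with DMSO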
* = called active by the depositor.

SMILES	HTR5A ag	HTR5A inv ag	MOR-DOR ag	MOR-DOR inv ag
Cn1c(N)c(C(=O)COC(=O)C2(c3ccc(F)cc3)CCCC2)c(=O)n(C)c1=O	8.4*	18	1	-8
O=C(COC(=O)c1ccc2c(=O)n3c(nc2c1)CCC3)Nc1ccccc1F	11*	-30	0	1
O=C(/C=C/c1ccc([N+](=O)[O-])cc1)N1CCN(S(=O)(=O)c2cccs2)CC1	1	2	-1	5
CC(C)c1ccc(NC(=O)CNCC(c2ccccc2)N(C)C)cc1 (stereo not given)	-6	-1	0	-1
O=C(/C=C/c1ccc2c(c1)OCO2)c1ccc(O)cc1O	2	-7	3	-18
CCN(CC)CCCN(Cc1cc2cc3c(cc2[nH]c1=O)OCO3)C(=S)NCCCN(C)C	3	12	-1	4
CCN=c1sc(C(=O)OC)cc(=O)n1CC	11*	0	-1	5
Cc1ccnc(NS(=O)(=O)c2ccc(Oc3ccccc3)cc2)c1	7	0	-2	9
CCN(c1ccc2c(c1)OCO2)S(=O)(=O)c1cc2c(cc1Br)CCN2C(=O)C1CC1	0	-1	-3	12
CCOC(=O)c1ccc(NC(=S)NC(=O)C2CCCC2)cc1	0	0	1	-8
CN1CCN(C(=S)SCc2nc(N)nc(Nc3ccc(F)cc3)n2)CC1	11*	-29	0	3
O=C(NC(Cc1ccccc1)C(=O)NC1CC1)OCc1ccccc1 (stereo not given)	12*	27	1	-7
Cc1cc(C(=O)NN)c2cc(Br)ccc2n1	13*	-41	1	-4
Cc1ccc(N(CC(=O)NCC2CCCO2)S(=O)(=O)c2ccccc2)c(C)c1 (stereo not given)	14*	-40	0	2
Cc1ccc(OCC(=O)N(C)CC(=O)Nc2ccc(F)cc2)c([N+](=O)[O-])n1	-4	12	2	-16
O=C(c1ccccc1Br)N(Cc1ccccc1)c1ccccc1	1	-3	-1	4
CC(=O)c1c(C)[nH]c(C(=O)N(C)CC(=O)Nc2ccc(Cl)c(C(F)(F)F)c2)c1C	8	-9	-1	8
Cc1ccc2cc(NC(=O)c3ccccc3)ccc2n1	9.4*	-34	0	0
O=C(Nc1ccc(Cl)cc1)c1cc2c(cc1O)[nH]c1ccccc12	14*	-50	6	-28
CCN(CC)S(=O)(=O)c1ccc2[nH]c(=O)[nH]c2c1	9.5*	-13	2	-9
N#CNC(=Nc1ccccc1)SCc1ccc(C(=O)O)cc1	2	-6	-1	6
CCOC(=O)CC(=O)CSc1nc(-c2ccc3c(c2)OCO3)cc(C(F)(F)F)c1C#N	2	-6	-1	6
Cc1ccc(-n2c(=O)[nH]c3c(C(N)=O)nc(-c4ccc(C)o4)nc32)cc1	11*	-41	3	-18
C=CC(=O)Nc1cccc(Nc2nc(N[C@H]3CC[C@H](N(C)C)CC3)nc3c2ncn3C(C)C)c1	-3	7	36*	-196
CCCCN1C2CCCC1CC(NC(=O)c1cccc(OC)c1)C2 (stereo not given)	-3	12	-2	8
SMILES	HTR5A ag	HTR5A inv ag	MOR-DOR ag	MOR-DOR inv ag
COc1ccc(CCNC(=O)CSc2nc3[nH]ncc3c(=O)[nH]2)cc1OC	1	0	-4	21
O=C(Nc1cccnc1)c1cc(-c2cccc(Br)c2)nc2ccccc12	13*	-7	10	-51
CCOC(=O)C1(CCOC)CCN(Cc2cccc(OCc3ccccc3)c2)CC1	5	-17	6	-30
O=C(COC(=O)CCN1C(=O)c2ccccc2C1=O)Nc1ccccc1[N+](=O)[O-]	11*	-38	-1	7
Cc1ccc(S(=O)(=O)Nc2ccc3nc(C)sc3c2)cc1	-1	6	0	-2
Cc1ccc(-n2[nH]c(C)c(C=Nc3ccc4[nH]c(=O)[nH]c4c3)c2=O)cc1C	22*	-42	25*	-114
C#CC(=O)N(c1ccc(OC)cc1OC)C(C(=O)NC1CCCC1)c1cccs1 (stereo not given)	43*	-121	52*	-274
CC(/C=C/c1ccco1)=N\NC(=O)CNc1ccc2ccccc2c1	12*	-18	0	-1
O=C(c1ccc2c(c1)OCO2)C1CCCN(Cc2ccccc2OC(F)F)C1 (stereo not given)	13*	-3	8	-45
O=C(N[C@@H](Cc1ccccc1)C(=O)OCc1ccccc1)c1nc[nH]c1C(=O)N1CCN(c2ccccc2)CC1	13*	-32	3	-16
CC(C)(CO)NCc1c(OCc2ccc(Cl)cc2)ccc2ccccc12	-5	17	1	-6
O=C(c1cccc(C(F)(F)F)c1)C1CCCN(Cc2cccc(OCCO)c2)C1 (stereo not given)	13*	-33	2	-10
Cc1ccc(N2CCN(CC(O)COC3CCCCC3)CC2)cc1 (stereo not given)	10*	8	-2	10
C=CCNC(=O)c1onc(CSc2ccc(F)c(F)c2)c1C(=O)NCC=C	13*	-6	3	-18
CC(C)(C)C(C(=O)n1cccc1C#N)c1ccccc1 (stereo not given)	0	0	3	-17
COc1ccc(S(=O)(=O)N2CCCCC2)cc1NC(=O)c1ccc(OC)c(OC)c1	-4	9	-1	6
O=C(CN1C(=O)C2CCCCC2C1=O)Nc1nc2ccc(F)cc2s1 (stereo not given)	0	1	-1	8
COc1cccc(N2CCN(Cc3nc(N)nc(Nc4ccccc4OC)n3)CC2)c1	14*	1	-2	14
CCOC(=O)CC(=O)COc1nc2cc3c(nc2o1)CCCC3	3	-13	-1	7
CCOc1ccc(CNn2nnnc2N)cc1	-5	-28	-2	10
OCCN1CCN(c2ncnc3c2c(-c2ccccc2)cn3-c2ccc(F)cc2)CC1	-17	44*	-10	45*
C=CCN(CC=C)C(=S)Nc1ccccc1	4	5	-3	18
COc1ccc(CN(C(=O)CSc2nnc(-c3ccc(F)cc3)o2)c2ccc(F)cc2)cc1	7	-18	3	-14
O=S(=O)(NCc1ccccc1F)c1cccc(S(=O)(=O)N2CCOCC2)c1	2	-5	-2	10
O=S(=O)(c1ccc(Br)cc1Cl)N1CCN(CCO)CC1	2	-8	-4	18
SMILES	HTR5A ag	HTR5A inv ag	MOR-DOR ag	MOR-DOR inv ag
O=C(COC(=O)c1ccncc1)Nc1ccccc1	12*	-4	-1	3
COc1cccc(C(C(=O)NC(C)(C)C)N(C(=O)CCC(=O)Nc2cc(C)on2)C(C)C)c1OC (stereo not given)	-2	13	-3	15
O=C(CCN1C(=O)[C@@H]2Cc3ccccc3CN2C1=O)NCc1ccccc1Cl	-4	5	-1	6
Cc1ccccc1OCCc1c(C)[nH]c(=S)[nH]c1=O	12*	-3	-5	22
COc1ccc(-n2c(C)cc(/C=C3\C(=O)NN(c4ccccc4)C3=O)c2C)cc1	1	7	1	-4
Cc1onc(C(=O)NN)c1C(=O)Nc1ncc(C(F)(F)F)cc1Cl	-2	8	-1	5
CC(=O)c1ccc(NC(=O)Nc2ccc(S(=O)(=O)N3CCCC3)cc2)cc1	3	15	-1	4
CCOC(=O)CNC(=O)CSc1nc2nc(C)c(Br)cc2[nH]1	13*	14	2	-10

Screens (PubChem)
